High-throughput results deposited in PubChem by The Scripps Research Institute Molecular Screening Center.
Rows were chosen to be rich in hits. Some 2.3% of all compounds tested hit in one or more screens of this group.
CHO-K1 Ca PAM = nonselective calcium activators in parental CHO-K1 cells, primary screen, counter-screen for M1 PAM project, cell-based, Fluo-8 calcium fluorescence, full deck, 1536-well; ATP EC20; 0% at ATP EC20, 100% at ATP max; activation, % at 3 µM; 360,000 tested, 0.02% active; AID 602247, 2012;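 active = activation above the run cutoff, the mean activation of all test compounds plus 3 SD, cut at about 40% in these data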;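 also: peak over basal fluorescence ratio in a 140 s read after ATP addition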
CHRM1 PAM = human M1 muscarinic receptor positive allosteric modulators, primary screen, CHO-K1 cells, Fluo-8 calcium fluorescence, 1536-well | Muscarinic acetylcholine receptor M1 (Homo sapiens), P11229 | CHO-K1 hM1, ACh EC20; 0% = ACh EC20, 100% = maximal ACh | activation, % at 3 µM | 360,000 tested, 0.088% active | AID 588819, 2011; in the data active = activation above about 19%, passing the limit was not always enough
Target sequence (P11229 whole entry, looked up): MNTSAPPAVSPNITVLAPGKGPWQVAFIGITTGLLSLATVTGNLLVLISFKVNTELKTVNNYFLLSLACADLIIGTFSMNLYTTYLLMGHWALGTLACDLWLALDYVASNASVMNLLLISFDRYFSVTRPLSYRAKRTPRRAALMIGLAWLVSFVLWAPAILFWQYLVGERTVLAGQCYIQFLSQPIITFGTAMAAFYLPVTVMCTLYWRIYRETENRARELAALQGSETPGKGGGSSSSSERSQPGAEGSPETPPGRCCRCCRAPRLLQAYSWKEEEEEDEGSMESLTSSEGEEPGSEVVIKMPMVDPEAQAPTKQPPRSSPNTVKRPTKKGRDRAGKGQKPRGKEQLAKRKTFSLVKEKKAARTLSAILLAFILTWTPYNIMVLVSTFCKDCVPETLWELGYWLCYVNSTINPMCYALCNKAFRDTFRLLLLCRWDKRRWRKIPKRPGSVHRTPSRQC
M1 antag = human M1 muscarinic receptor antagonists, primary screen, CHO-K1 cells, Fluo-8 calcium fluorescence, 1536-well; inhibition, % at 3 µM; CHO-K1 hM1, ACh EC80 antagonist; 360,000 tested, 1.3% active;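 active = percent inhibition above its own plate's cutoff, namely the mean of that plate's compound wells plus 3 SD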;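 also: peak over basal fluorescence ratio during 140 s after agonist addition; 0% = ACh EC80 plus DMSO and 100% = DMSO alone without agonist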
M1 ag parental = counter-screen for M1 agonists: effect in parental CHO-K1 cells; AID 602248, 2012; activation, % at 3 µM; Fluo-8 calcium fluorescence; scaled to maximal ATP response, vehicle zero; 360,000 tested, 0.48% active; in the data active = activation above about 15%;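 also: untransfected CHO-K1 host cells lacking M1 receptor as counterscreen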
CHO-K1 Ca antag = nonselective inhibitor or artifact in parental CHO-K1 cells; ATP-induced calcium, Fluo-8 fluorescence; inhibition, % at 3 µM; 360,000 tested, 0.6% active; AID 602250;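 active = inhibition above a per-plate cutoff, the plate's mean sample inhibition plus 3 SD, cut at about 24% in these data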;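 also: 0% = DMSO plus EC80 ATP and 100% = DMSO alone without ATP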
CHRM1 agonist = human M1 muscarinic receptor agonists, primary screen, Fluo-8 calcium fluorescence, CHO-K1 cells, HTS. CHO-K1 hM1, agonist mode; 0% DMSO, 100% acetylcholine EC100. activation, % at 3 µM. 360,000 tested, 0.33% active;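 active = activation above the run's mean compound activation plus 3 SD, cut at about 16% in these data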;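 also: peak over basal fluorescence ratio within a 140 s kinetic read after compound addition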
* marks the source's active call; other numbers are inactive results; / = no result given; ! = a repeat was not active.

SMILES	CHO-K1 Ca PAM	CHRM1 PAM	M1 antag	M1 ag parental	CHO-K1 Ca antag	CHRM1 agonist
Cc1ccc(S(=O)(=O)c2nnn3c2nc(NC2CCN(Cc4ccccc4)CC2)c2ccccc23)cc1C	-1.4	-23.2	74.8*	0.3	8.2	-6.1
O=C1[C@H]2[C@@H](c3ccc(Cl)cc3)N3C(=O)N(c4cccc(Br)c4)C(=O)[C@@]3(Cc3ccc(Cl)cc3)[C@H]2C(=O)N1C1CCCCC1	14.4	-0.3	-1.2	0.7	-18.9	-7.5
CC(C)OCCCNc1ncnc2c1[nH]c1ccccc12	-11.3	-28.7	39.0*	15.8*	-13.9	2.0
CCOC(=O)c1c(-c2ccccc2)csc1NC(=O)c1ccc(S(=O)(=O)N2CC(C)OC(C)C2)cc1 (stereo not given)	12.2	-0.9	-4.0	0.5	-4.0	-3.1
CCOC(=O)CNC(=O)CNC(=O)c1nn(-c2ccc(OC)c(OC)c2)c(=O)c2ccccc12	-0.8	10.6	-9.6	2.2	-16.7	-0.7
COc1ccc(-c2nnc(SCC(=O)NCC3CCCO3)o2)cc1 (stereo not given)	-2.4	5.3	-3.7	-0.1	-1.6	-3.2
CCOc1ccccc1NC(=S)NCC1CCCO1 (stereo not given)	17.9	2.5	-2.4	3.6	-5.1	-5.8
CCc1ccc(OCC(=O)Nc2ccc3[nH]ncc3c2)cc1	-6.6	0.9	-5.4	1.0	2.7	-0.2
Cc1ccc(NS(=O)(=O)c2cc(Br)cnc2N)cc1C	-11.6	-24.4	99.5*	1.2	-2.2	-6.1
Cc1ccc(N2C(=O)C3C4CCC(O4)C3C2=O)c(OC(F)F)c1 (stereo not given)	13.5	15.0	-10.4	-0.4	-0.4	1.0
CC1(c2nnnn2-c2ccc3c(c2)OCCO3)CCC(=O)N1C1CCN(Cc2ccccc2)CC1 (stereo not given)	4.6	/	/	1.1	-9.5	/
C#CCN(C)CC/C=C1\c2ccccc2CSc2ccccc21	7.3	-20.1	78.5*	-0.5	-14.1	-5.9
CCCCCCn1c(=O)[nH]c2nc3cc(N)c(C)cc3nc2c1=O	-10.3	-22.3	32.3*	59.8*	28.6*	60.8*
CN1C(=O)c2cccc(NCCCN3C(=O)c4ccccc4C3=O)c2C1=O	-2.1	8.3	-10.2	0.9	-13.8	-5.9
COc1cccc(CN(C)C(=O)C(CCSC)NS(=O)(=O)c2ccc3c(c2)OCCO3)c1OC (stereo not given)	4.6	-10.5	30.2*	7.6	-1.6	0.4
COCc1cc(C)nc2sc3c(=O)n(Cc4ccco4)nnc3c12	-2.0	13.5	-12.3	0.1	25.9*	-0.7
COc1ccc2cc1Oc1ccc(cc1)C[C@H]1c3cc(c(OC)cc3CCN1C)Oc1c(OC)c(OC)cc3c1[C@H](C2)N(C)CC3	13.1	-25.0	90.9*	1.5	0.1	-7.3
CCc1nn(C(C)C(=O)N(C)Cc2ccccc2)c(=O)c2cc3occc3n12 (stereo not given)	-4.8	5.3	-15.4	2.6	-20.3	-0.8
Cc1c(NC(=S)NC(=O)Cc2ccccc2)cccc1C(=O)O	10.0	6.9	-11.8	0.2	-3.5	-3.5
O=C(c1cccc(S(=O)(=O)NCc2ccccc2)c1)N1CCN(c2ccccc2Cl)CC1	-18.7	-5.2	10.7	1.6	2.4	-2.6
CCOC(=O)C1CCCN(CC(O)COc2ccc(OC)cc2C(C)(C)C)C1 (stereo not given)	18.0	-29.7	32.4*	0.5	-9.9	60.0*
COc1ccc(SCCN2CC[C@@H](C)CCC2=O)cc1	-17.6	-15.5	25.6	0.9	24.0*	-5.6
COc1ccc(N=C2SCC(c3ccc([N+](=O)[O-])cc3)=NN2CCO)cc1	-6.9	-7.5	11.6	15.5*	14.9	-2.0
CC(C)(C)NC(=O)CSc1nc2ccc(NC(=O)CSc3nnnn3Cc3ccccc3)cc2s1	11.8	-8.5	19.1*	5.9	16.3	2.5
COc1ccc(OC)c(/C=N/NC(=O)CCN2CCN(C(c3ccccc3)c3ccccc3)CC2)c1	15.2	-26.1	48.0*	0.1	1.3	-11.1
SMILES	CHO-K1 Ca PAM	CHRM1 PAM	M1 antag	M1 ag parental	CHO-K1 Ca antag	CHRM1 agonist
CC1CCC(C(C)C)C(OC(=O)Cn2c(-c3ccccc3)[n+](C)c3ccccc32)C1 (stereo not given)	13.8	-16.9	42.6*!	5.8	11.6	-6.6
CC(=O)c1cnc2n(c1=O)CCS2	20.2	-3.9	13.6	0.4	-1.8	-5.8
CN1CCN(C(=O)c2ccc(COc3ccc(C(C)(C)C)cc3)o2)CC1	20.8	-21.4	38.9*	3.0	-4.5	-2.7
O=C(Nc1ccc(N2CCOCC2)cc1)Nc1ccc2nc(-c3ccco3)c(-c3ccco3)nc2c1	-14.1	-15.2	33.4*	0.5	-1.4	-1.7
OCC[C@@H]1C[C@H](O)[C@@H](O)[C@@]2(OCCCc3cc(Cl)ccc32)O1	12.3	8.4	-5.9	0.6	11.5	-0.8
CCCN(CC(=O)Nc1ccccc1C)C(=O)c1ccc(S(=O)(=O)N2CCC(C)CC2)cc1	-18.2	5.4	-17.4	-0.4	2.5	-5.7
CCC1(c2ccccc2)NC(=O)N(CC(=O)Nc2ccccc2N2CCCC2)C1=O (stereo not given)	-7.9	9.8	-13.6	4.9	10.4	12.8
CC(C)[C@@H]1CN=C(N)N1C[C@@H]1CCCN1C[C@H](C)N1C[C@@H](Cc2ccccc2)N(CCc2ccc(Cl)c(Cl)c2)C1=N	18.9	-29.3	45.8*	0.7	-10.0	-11.0
CN(C)C1=NC[C@H](Cc2ccccc2)N1CCCC1CCCC1	0.0	-9.4	11.3	2.5	-4.1	-8.8
NC1=NC[C@@H](CC2CCCCC2)N1CCc1cc(C(F)(F)F)cc(C(F)(F)F)c1	7.2	-17.0	35.3*	0.3	-4.9	1.2
Cn1nccc1C(=O)NC1CCCc2c1cnn2-c1ccc(C(C)(C)C)cc1 (stereo not given)	-14.6	-8.4	33.7*	14.2	32.6*	1.0
COc1cccc(C(=O)NCC[N+](C)(C)C)c1	7.9	/	/	0.1	-14.9	/
COc1ccc(CCn2nnnc2C(CC(C)C)N2CCN(c3ncccn3)CC2)cc1OC (stereo not given)	-11.7	-6.6	22.8	-0.6	36.8*	-2.7
O=C(Nc1ccc(S(=O)(=O)N2CCOCC2)cc1)c1ccccc1Br	9.5	5.1	-6.9	2.2	-1.6	-4.3
NC(=O)c1ncn([C@@H]2O[C@H](CNCc3ccc(OCC(=O)Nc4ccccn4)cc3)[C@@H](O)[C@H]2O)n1	10.3	14.7	-23.4	-0.1	-13.0	-1.4
O=C(CCC1CCCN(Cc2cccc3c2OCO3)C1)NCc1ccc(F)c(F)c1 (stereo not given)	5.6	-32.2	42.1*	-0.5	1.3	-14.2
O=c1ccc(Cl)n[nH]1	6.6	11.9	-10.1	0.9	-14.0	-0.7
Cn1ccsc1=NC(=O)c1ccc(OC(F)(F)F)cc1	-0.2	14.9	-25.8	0.5	-7.2	1.5
O=C1/C(=C/c2cccc(F)c2)Oc2cc(O)ccc21	-6.7	-2.2	-1.4	15.2*	-13.5	6.9
